Reference: PubChem BioAssay (NCI)
Compounds without any hit were thinned out: in the full panel of roughly 83,000, 20% have a hit.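 Each cell line was grown in a 96-well plate and treated with one concentration of compound for 48 hours. Values below 10 were considered active.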 Active and inactive are the calls of the source.

Tests used:
Assay in all cases: NCI-60 one-dose screen, 48 h (100 = growth as untreated, 0 = no growth, -100 = all killed)
SR leukemia = settings: 10 µM unless noted
RPMI-8226 leukemia = settings: 10 µM unless noted
OVCAR-5 ovarian = settings: 10 µM unless noted
OVCAR-4 ovarian = settings: 10 µM unless noted
SK-OV-3 ovarian = settings: 10 µM unless noted
IGROV1 ovarian = settings: 10 µM unless noted
OVCAR-3 ovarian = settings: 10 µM unless noted
NCI/ADR-RES ovarian = settings: 10 µM unless noted
T-47D breast = settings: 10 µM unless noted
BT-549 breast = settings: 10 µM unless noted
MDA-MB-435 melanoma = settings: 10 µM unless noted
SW-620 colon = settings: 10 µM unless noted
MCF7 breast = settings: 10 µM unless noted
HCC-2998 colon = settings: 10 µM
KM12 colon = settings: 10 µM unless noted
HCT-116 colon = settings: 10 µM unless noted
OVCAR-8 ovarian = settings: 10 µM unless noted
HS 578T breast = settings: 10 µM

Measured: growth

CC/C(=C(\c1ccc(OCCN2CCCCCCC2)cc1)c1ccc(OC(=O)C2CCCCC2)cc1)c1ccc(Cl)cc1
inactive: SR leukemia 78.5% | RPMI-8226 leukemia 107% | OVCAR-5 ovarian 89.9% | OVCAR-4 ovarian 108% | SK-OV-3 ovarian 111% | IGROV1 ovarian 103% | OVCAR-3 ovarian 99.1% | NCI/ADR-RES ovarian 105% | T-47D breast 77.4% | BT-549 breast 116% | MDA-MB-435 melanoma 99.8% | SW-620 colon 95.5% | MCF7 breast 48.5% | HCC-2998 colon 109% | KM12 colon 97.1%

CC(C)(C)c1nc(-c2cccc(NS(=O)(=O)c3c(F)cccc3F)c2F)c(-c2ccnc(N)n2)s1
inactive: SR leukemia 50.4% | RPMI-8226 leukemia 75.5% | OVCAR-5 ovarian 41.1% | OVCAR-4 ovarian 114% | SK-OV-3 ovarian 71.9% | IGROV1 ovarian 64.5% | OVCAR-3 ovarian 103% | NCI/ADR-RES ovarian 95.5% | T-47D breast 92.6% | BT-549 breast 118% | MDA-MB-435 melanoma 87.3% | SW-620 colon 73.3% | MCF7 breast 79.7% | HCT-116 colon 48.1% | HCC-2998 colon 85.1% | KM12 colon 44.6%

COC(=O)[C@@H](C)CNS(=O)(=O)N(c1cc(C(F)(F)F)cc(C(F)(F)F)c1)C1CCN(Cc2ccc(F)cc2)CC1
inactive: SR leukemia 26.7% | OVCAR-8 ovarian 67.3% | OVCAR-5 ovarian 76.1% | OVCAR-4 ovarian 73.4% | SK-OV-3 ovarian 76.2% | IGROV1 ovarian 54.7% | OVCAR-3 ovarian 56.7% | HS 578T breast 90.7% | NCI/ADR-RES ovarian 51% | T-47D breast 31.1% | BT-549 breast 89.6% | MDA-MB-435 melanoma 76.8% | SW-620 colon 73.9% | MCF7 breast 48.7% | HCT-116 colon 43.4%
active: HCC-2998 colon -65.3%

C=CC(=O)Nc1cc2c(Nc3ccc(F)c(Cl)c3)ncnc2cc1C#CC(C)(C)N1CCN(C)CC1
active: SR leukemia -14.2% | RPMI-8226 leukemia -34.2% | OVCAR-5 ovarian -95.5% | OVCAR-4 ovarian -96.2% | SK-OV-3 ovarian -96.6% | IGROV1 ovarian -73.9% | OVCAR-3 ovarian -96.7% | T-47D breast -81.5% | BT-549 breast -94% | MDA-MB-435 melanoma -98.1% | SW-620 colon -78% | MCF7 breast -65.2% | HCT-116 colon -92.6% | HCC-2998 colon -81.5% | KM12 colon -90.2%

CCOC(=O)c1sc(NC(=O)COc2ccc(/C=C3\Cc4ccc(Cl)cc4C3=O)cc2)nc1C
inactive: SR leukemia 103% | RPMI-8226 leukemia 96.1% | OVCAR-5 ovarian 111% | OVCAR-4 ovarian 112% | SK-OV-3 ovarian 110% | OVCAR-3 ovarian 113% | HS 578T breast 116% | NCI/ADR-RES ovarian 93.9% | T-47D breast 92.9% | BT-549 breast 94.5% | MDA-MB-435 melanoma 105% | SW-620 colon 123% | MCF7 breast 96.1% | HCT-116 colon 92.9% | KM12 colon 112%

Nc1nc(Nc2ccccc2)c(C=Nc2ccccc2)c(=O)[nH]1
inactive: RPMI-8226 leukemia 94.8% | OVCAR-8 ovarian 85.2% | OVCAR-5 ovarian 90.7% | OVCAR-4 ovarian 94.8% | SK-OV-3 ovarian 86.3% | IGROV1 ovarian 48.5% | OVCAR-3 ovarian 110% | HS 578T breast 87.5% | NCI/ADR-RES ovarian 91.9% | T-47D breast 81.4% | BT-549 breast 75.1% | MDA-MB-435 melanoma 94.7% | SW-620 colon 98.4% | MCF7 breast 92.5% | HCT-116 colon 85.1% | HCC-2998 colon 99.3% | KM12 colon 98.6%

CC(=O)OCCC/C(=C\c1ccc2ccccc2c1)[N+](=O)[O-]
inactive: OVCAR-4 ovarian 11.1% | SK-OV-3 ovarian 57.9%
active: SR leukemia -33.8% | OVCAR-8 ovarian -91.3% | OVCAR-5 ovarian -93.2% | IGROV1 ovarian -82.3% | OVCAR-3 ovarian -96.6% | HS 578T breast -40% | NCI/ADR-RES ovarian -7.25% | T-47D breast -50.9% | BT-549 breast -25.6% | MDA-MB-435 melanoma -41.6% | SW-620 colon -71.6% | MCF7 breast -85.2% | HCT-116 colon -100% | HCC-2998 colon -92.7% | KM12 colon -86.7%

CCc1ccc(/C=C/c2ccc(O)c3ncccc23)[n+](C)c1
inactive: OVCAR-5 ovarian 40.9% | OVCAR-4 ovarian 35.9% | SK-OV-3 ovarian 76.7% | IGROV1 ovarian 33.4% | HS 578T breast 23.1% | NCI/ADR-RES ovarian 73.4% | T-47D breast 31.2% | BT-549 breast 65.9% | MDA-MB-435 melanoma 59.4% | SW-620 colon 40.7% | MCF7 breast 53.8% | HCT-116 colon 18.3% | HCC-2998 colon 31.6%
active: SR leukemia 7.25% | OVCAR-8 ovarian -12.1% | OVCAR-3 ovarian -11.4%

Nc1nc(=S)c2ncn(C3OC(COC(=O)c4ccc(Cl)cc4)C(OC(=O)c4ccc(Cl)cc4)C3OC(=O)c3ccc(Cl)cc3)c2[nH]1 (configuration not stated)
inactive: SR leukemia 72.8% | OVCAR-8 ovarian 129% | OVCAR-5 ovarian 91.9% | OVCAR-4 ovarian 86.2% | SK-OV-3 ovarian 43.5% | IGROV1 ovarian 93.5% | OVCAR-3 ovarian 81% | T-47D breast 59.6% | BT-549 breast 113% | MDA-MB-435 melanoma 103% | SW-620 colon 100% | MCF7 breast 59.8% | HCT-116 colon 76% | KM12 colon 83.9%
active: HS 578T breast -29%

Nc1nc(N)c2cc(CNc3ccc(C(=O)NC(CC(=O)O)C(=O)O)cc3)ccc2n1 (configuration not stated)
active: OVCAR-8 ovarian -13.2% | HS 578T breast -20.2%
inactive: SR leukemia 13.8% | OVCAR-5 ovarian 30.1% | OVCAR-4 ovarian 50.8% | SK-OV-3 ovarian 47.4% | OVCAR-3 ovarian 50.5% | NCI/ADR-RES ovarian 17.3% | T-47D breast 62.3% | BT-549 breast 57.7% | MDA-MB-435 melanoma 37.8% | SW-620 colon 25.2% | MCF7 breast 17.3% | KM12 colon 33.8%

Cn1cnc(-c2cc3nccc(Oc4ccc(NC(=S)NC(=O)Cc5ccccc5)cc4F)c3s2)c1
inactive: SR leukemia 69.3% | RPMI-8226 leukemia 54.9% | OVCAR-5 ovarian 111% | OVCAR-4 ovarian 86.7% | SK-OV-3 ovarian 82.6% | IGROV1 ovarian 95.4% | OVCAR-3 ovarian 80.5% | NCI/ADR-RES ovarian 96% | T-47D breast 65.8% | BT-549 breast 77.3% | MDA-MB-435 melanoma 93.2% | SW-620 colon 76.7% | MCF7 breast 79.5% | HCT-116 colon 78.8% | HCC-2998 colon 104% | KM12 colon 21.8%
